Test results taken from PubChem BioAssay.

Assay: growth modulation of vineyard yeast isolate – strain RM11-1a, OD600, basal, 24 h, primary screen (AID 1177);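 also: cultures grown under basal conditions with no added stressor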
Settings: S. cerevisiae RM11-1a growth, OD600, 24 h; higher = more signal, called active from +8 up or from −8 down
Also: test concentration not given here.

z-score, inactive:
CCCC[C@@H]1C[C@H]1[C@@H](NC(=O)c1ccccc1)c1ccccc1C(F)(F)F -0.114
COc1ccc(CCN2C(=O)[C@@]3(c4ccc([N+](=O)[O-])cc4)CC(=O)N(CC45CC6CC(CC(C6)C4)C5)[C@@H]3c3ccc(CO)cc32)cc1 -0.16
O=C1O[C@@H](c2ccccc2)[C@@H](c2ccccc2)N2[C@@H](c3ccc(OCCO)cc3)[C@]3(C(=O)Nc4ccc(C#CCCO)cc43)[C@@H](C(=O)N3CCN(c4ncccn4)CC3)[C@H]12 2.04
Cc1ccc(S[C@]2(C(=O)NC(C)C)CC(=O)N(C3Cc4ccccc4C3)[C@@H]2c2ccc(CO)cc2)cc1 -0.792
O=C1O[C@H](c2ccccc2)[C@H](c2ccccc2)N2[C@H]1[C@@H](C(=O)Nc1nc3ccccc3s1)[C@]1(C(=O)Nc3ccc(C#CC4=CCCCC4)cc31)[C@H]2c1ccccc1OCCO 2.71
C=CC[C@]1(C(=O)O)N=C(c2ccc(OCCCO)cc2)O[C@H]1c1ccccc1N=[N+]=[N-] 1.21
CCOC(=O)C1=C[C@@H](c2ccccc2)N(S(=O)(=O)c2ccc(C)cc2)[C@H]1c1ccc(F)cc1 2.33
C=CCC(OC(C)=O)[C@@H]1[C@@H](N(Cc2cccc3ccccc23)C(=O)c2ccc(C)cc2)c2cc(OCCCO)ccc2N1C(=O)c1ccc(-c2ccccc2)cc1 (some centres not stated) -1.51
COc1ccc(-c2cc3c(c(-c4ccccc4)n2)[Si](C(C)C)(C(C)C)O[C@H]3c2ccccc2)cn1 -0.824
Cc1ccc(S[C@]2(C(=O)O)CC(=O)N(Cc3cc(C(F)(F)F)cc(C(F)(F)F)c3)[C@@H]2c2ccc(CO)cc2I)cc1 0.555
O=C1O[C@H](c2ccccc2)[C@H](c2ccccc2)N2[C@H]1[C@@H](C(=O)Nc1nc3ccccc3s1)[C@]1(C(=O)Nc3ccc(C#CC4(O)CCCCCC4)cc31)[C@H]2c1ccc(O)cc1 -0.124
O=C1C2C=CC(C(O)C#Cc3ccccc3)N(Nc3ccccc3)C2C(=O)N1c1ccccc1 (configuration not stated) 0.143
CN1C(=O)C2C=CC(C(O)C3CC=CCC3)N(Nc3ccccc3)C2C1=O (configuration not stated) 0.0862
COCCCNC(=O)[C@@]1(c2ccc([N+](=O)[O-])cc2)CC(=O)N(C2CCCCC2)[C@@H]1c1ccc(CO)cc1 -0.491
Cc1ccccc1C(O)C1C=CC2C(=O)N(c3ccccc3)C(=O)C2N1Nc1ccc(C#N)cc1 (configuration not stated) 0.302
CCOC(=O)C[C@H]1[C@H](OC(=O)Cc2ccc3c(c2)OCO3)[C@@H](NC(=O)c2ccc3ccccc3c2)c2cc(OCCCO)ccc2N1C(=O)Cc1ccc(OC)cc1 -1.66
COC(=O)[C@@]1(Cc2ccccc2CN=[N+]=[N-])N=C(c2ccc(OCCCO)cc2)O[C@H]1c1ccccc1N=[N+]=[N-] 2.6
O=C/C=C/c1ccc(/C=C/c2ccccc2)cc1 -1.01
CC(C)NC(=O)[C@@]1(Cc2ccccc2I)c2ccccc2C(=O)N(C2CCCCC2)[C@H]1c1ccc(CO)cc1 1.31
C=CCC(OC(C)=O)[C@@H]1[C@@H](N(Cc2cccc3ccccc23)C(=O)Cc2ccc(F)cc2)c2cc(OCCCO)ccc2N1C(=O)Cc1ccc2ccccc2c1 (some centres not stated) 0.0764
CCCC=C(CCC)[C@@H](NC(=O)c1ccc(C(F)(F)F)cc1)c1ccccc1 0.513

Assay: growth of efflux-deficient E. coli DRC39 – strain DRC39, OD650, 24 h, E. coli filamentation inducers, primary screen (AID 1178);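 also: growth measured as culture turbidity by optical density at 650 nm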
Settings: E. coli DRC39 acrAB, higher = more signal, called active from +8 up or from −8 down

z-score, inactive:
COCCOC(=O)N1C(=O)[C@@]2(c3cc(C#CC4=CCCCC4)ccc31)[C@H](C(=O)NC[C@H](O)c1ccccc1)[C@H]1C(=O)O[C@H](c3ccccc3)[C@H](c3ccccc3)N1[C@@H]2c1ccc(OCCO)cc1 -0.276
CCC#CCN(Cc1ccccc1Br)[C@H](/C=C/c1ccccc1)[C@@H](O)Cc1ccccc1 1.19
C=C(CCCC)/C(=C/C[C@@H](OC(=O)c1ccncc1)c1cccc(OCCO)c1)c1cc(C(=O)OC)ccc1OC 1.81
NC(=O)NCC#Cc1ccc2c(c1)[C@]1(C(=O)N2)[C@H](c2ccccc2OCCO)N2[C@H](c3ccccc3)[C@H](c3ccccc3)OC(=O)[C@H]2[C@@H]1C(=O)N1CCN(c2ncccn2)CC1 1.27
O=C1OCC=C[C@H]2OC34C=CCN(Cc5ccccc5)C(=O)[C@H]3N(CCO)C(=O)[C@@H]4[C@@H]12 (some centres not stated) 0.508
Cc1ccc(S[C@]2(C(=O)NC(C)C)CC(=O)N(Cc3cc(C(F)(F)F)cc(C(F)(F)F)c3)[C@@H]2c2ccc(CO)cc2I)cc1 0.498
COc1ccc(C(=O)Nc2ccc(CN3C(=O)[C@]4(O[C@H](CCn5cc(CCO)nn5)[C@@H]([Si](C)(C)c5ccc(OC)cc5)[C@@H]4C)c4ccccc43)cc2)cc1 1.09
COC(=O)[C@@]1(Cc2ccccc2)[C@H]2c3cc(C(=O)N4CCCC4)n(CCN4CNCC4=O)c3C[C@H]2CN1C(=O)c1ccccc1 0.499
CCCNC(=O)[C@@H]1c2ccccc2C(=O)N(C2CCCCC2)[C@H]1c1ccc(CO)cc1 0.619
CC(C)C[C@@H]1NC(=O)[C@H]2C[C@@H](C(=O)NCCCCCC[N+](C)(C)C)[C@@H](c3ccc(O)cc3)N2C1=O 0.385
O=C(NCc1ccccc1)[C@@]1(Cc2ccccc2)COC(c2ccc(OCCCO)cc2)=N1 0.11
C=CCN1C(=O)[C@@]2(Cc3ccccc3)N=C(c3ccc(OCCCO)cc3)O[C@H]2c2ccccc21 -0.304
COCCCNC(=O)[C@@H]1c2ccccc2C(=O)N(CC23CC4CC(CC(C4)C2)C3)[C@H]1c1ccc(CO)cc1 0.0488
[N-]=[N+]=NCc1ccccc1[C@H]1OC(c2ccc(OCCCO)cc2)=N[C@@]1(Cc1ccccc1N=[N+]=[N-])C(=O)NCc1ccccc1 0.134
O=C1C2C=CC(C(O)c3ccccc3)N(n3cnnc3)C2C(=O)N1Cc1ccccc1 (configuration not stated) -0.456
CCCC[C@@H]1C[C@H]1[C@@H](NC(=O)c1ccccc1)c1ccccc1C(F)(F)F -0.372
COc1ccc(CCN2C(=O)[C@@]3(c4ccc([N+](=O)[O-])cc4)CC(=O)N(CC45CC6CC(CC(C6)C4)C5)[C@@H]3c3ccc(CO)cc32)cc1 0.307
O=C1O[C@@H](c2ccccc2)[C@@H](c2ccccc2)N2[C@@H](c3ccc(OCCO)cc3)[C@]3(C(=O)Nc4ccc(C#CCCO)cc43)[C@@H](C(=O)N3CCN(c4ncccn4)CC3)[C@H]12 1.05
Cc1ccc(S[C@]2(C(=O)NC(C)C)CC(=O)N(C3Cc4ccccc4C3)[C@@H]2c2ccc(CO)cc2)cc1 -0.127
O=C1O[C@H](c2ccccc2)[C@H](c2ccccc2)N2[C@H]1[C@@H](C(=O)Nc1nc3ccccc3s1)[C@]1(C(=O)Nc3ccc(C#CC4=CCCCC4)cc31)[C@H]2c1ccccc1OCCO -1.27
C=CC[C@]1(C(=O)O)N=C(c2ccc(OCCCO)cc2)O[C@H]1c1ccccc1N=[N+]=[N-] 2.63
CCOC(=O)C1=C[C@@H](c2ccccc2)N(S(=O)(=O)c2ccc(C)cc2)[C@H]1c1ccc(F)cc1 -0.213
C=CCC(OC(C)=O)[C@@H]1[C@@H](N(Cc2cccc3ccccc23)C(=O)c2ccc(C)cc2)c2cc(OCCCO)ccc2N1C(=O)c1ccc(-c2ccccc2)cc1 (some centres not stated) 0.611
COc1ccc(-c2cc3c(c(-c4ccccc4)n2)[Si](C(C)C)(C(C)C)O[C@H]3c2ccccc2)cn1 0.0539
Cc1ccc(S[C@]2(C(=O)O)CC(=O)N(Cc3cc(C(F)(F)F)cc(C(F)(F)F)c3)[C@@H]2c2ccc(CO)cc2I)cc1 0.0907
O=C1O[C@H](c2ccccc2)[C@H](c2ccccc2)N2[C@H]1[C@@H](C(=O)Nc1nc3ccccc3s1)[C@]1(C(=O)Nc3ccc(C#CC4(O)CCCCCC4)cc31)[C@H]2c1ccc(O)cc1 -0.492
O=C1C2C=CC(C(O)C#Cc3ccccc3)N(Nc3ccccc3)C2C(=O)N1c1ccccc1 (configuration not stated) -0.169
CN1C(=O)C2C=CC(C(O)C3CC=CCC3)N(Nc3ccccc3)C2C1=O (configuration not stated) -1.11
COCCCNC(=O)[C@@]1(c2ccc([N+](=O)[O-])cc2)CC(=O)N(C2CCCCC2)[C@@H]1c1ccc(CO)cc1 -0.131
Cc1ccccc1C(O)C1C=CC2C(=O)N(c3ccccc3)C(=O)C2N1Nc1ccc(C#N)cc1 (configuration not stated) 0.493
CCOC(=O)C[C@H]1[C@H](OC(=O)Cc2ccc3c(c2)OCO3)[C@@H](NC(=O)c2ccc3ccccc3c2)c2cc(OCCCO)ccc2N1C(=O)Cc1ccc(OC)cc1 0.37
COC(=O)[C@@]1(Cc2ccccc2CN=[N+]=[N-])N=C(c2ccc(OCCCO)cc2)O[C@H]1c1ccccc1N=[N+]=[N-] 0.365
O=C/C=C/c1ccc(/C=C/c2ccccc2)cc1 2.11
CC(C)NC(=O)[C@@]1(Cc2ccccc2I)c2ccccc2C(=O)N(C2CCCCC2)[C@H]1c1ccc(CO)cc1 0.545
C=CCC(OC(C)=O)[C@@H]1[C@@H](N(Cc2cccc3ccccc23)C(=O)Cc2ccc(F)cc2)c2cc(OCCCO)ccc2N1C(=O)Cc1ccc2ccccc2c1 (some centres not stated) -0.283
CCCC=C(CCC)[C@@H](NC(=O)c1ccc(C(F)(F)F)cc1)c1ccccc1 0.0948
